Screening data as filed in PubChem.
MCF10A rereplic – A quantitative high throughput screen for small molecules that induce DNA re-replication in MCF 10a normal breast cells. MCF 10A DNA re-replication, Hoechst nuclear intensity, 48 h. Potency, µM (series often up to 46.1 µM), most hits filed as activators. 350,000 tested, 2.9% active; note: nearly all actives have a fitted effect of over 50% in size
SW480 rereplic – A quantitative high throughput screen for small molecules that induce DNA re-replication in SW480 colon adenocarcinoma cells | SW480 DNA re-replication, Hoechst DNA content imaging, 48 h | Potency, µM (highest dose often 46.1 µM), hits mostly activators | 340,000 tested, 1.8% active | AID 624297, 2012; note: nearly all actives have a fitted effect of over 55% in size
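Cells (250 per well) received 23 nL compound or DMSO by pin tool and were kept 48 hr at 37 C, 5% CO2. Nuclei were then stained with Hoechst for 40 min and scanned for DNA content.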
KB-3-1 cytotox – qHTS assay for MDR1-selective chemotherapeutics: Primary screen using the parental adenocarcinoma cell KB-3-1. KB-3-1 viability, CellTiter-Glo ATP luminescence, 72 h. AID 1347075, 2019. Potency, µM (series often up to 46.1 µM), hits mostly cytotoxic. 400,000 tested, 1.4% active; note: nearly all actives have a fitted effect of over 60% in size
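Parental KB-3-1 adenocarcinoma cells in phenol-red-free DMEM with 10% FBS were pin-treated with compounds at several concentrations, incubated 72 h at 37 °C, and viability read by CellTiter-Glo luminescence; concentration-effect curves were fitted after normalization.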
HT1080NT lethal – qHTS for induction of synthetic lethality in tumor cells producing 2HG: qHTS for the HT-1080-NT fibrosarcoma cell line. HT-1080-NT fibrosarcoma viability, CellTiter-Glo ATP luminescence, 48 h. Potency, µM (series often up to 46.1 µM), usual class: cytotoxic. 360,000 tested, 1.6% active;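 note: NT is the 2HG producing partner of a matched IDH1 knockdown line; nearly all actives have a fitted effect of over 55% in size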
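Read-out is CellTiter-Glo luminescence after 10 minutes at room temperature, following 48 hours' compound treatment of HT-1080-NT cells (750 cells/well, RPMI, 5% FBS, 37 degrees C).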
HT1080 IDH1KD tx – qHTS for induction of synthetic lethality in tumor cells producing 2HG: qHTS for the HT-1080-IDH1KD cell line; HT-1080 IDH1 knockdown viability, ATP luminescence, 48 h; Potency, µM (highest dose often 46.1 µM), usual class: cytotoxic; 360,000 tested, 2% active; AID 686971, 2013
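Assay cells: HT-1080 with IDH1 knockdown, 750 per well, RPMI/5% FBS. Exposure: 48 h at 37 °C following 2 h pre-incubation. Read: CellTiter-Glo luminescence; fitted concentration-response, curve class assigned.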
KB-V1 cytotox – qHTS assay for MDR1-selective chemotherapeutics: Primary screen using the drug-selected MDR subline cells KB-V1; KB-V1 MDR cells viability, CellTiter-Glo, 72 h; Potency, µM (doses to about 46.1 µM), hits mostly cytotoxic; 400,000 tested, 3.4% active; AID 1347076, 2019; note: nearly all actives have a fitted effect of over 60% in size
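Potencies derive from concentration-effect curves fitted to normalized luminescence (CellTiter-Glo) of KB-V1 cells treated for 72 h at 37 degrees C in phenol-red-free DMEM containing 10% FBS.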
Numbers stand for hits; - = inactive; ? = inconclusive; . = not tested or not shown; [ ] = another dose, or the depositor's remark. Hits are enriched below; roughly 7.9% of the tested compounds scored in any of these assays. Calls come from the whole dose curve; as a rule, active = well fitted curve in the direction sought with a large enough effect; inconclusive = small, poorly fitted or top-dose-only effect, or another doubt; inactive = no such curve, though single readings can be large; an effect the other way counts as inactive or inconclusive.

SMILES	MCF10A rereplic	SW480 rereplic	KB-3-1 cytotox	HT1080NT lethal	HT1080 IDH1KD tx	KB-V1 cytotox
N#Cc1ccc(-c2csc(NC(=O)/C=C/c3cccs3)n2)cc1	?	-	-	-	-	-
Cc1ccc(S(=O)(=O)c2nc(S(=O)(=O)c3ccccc3)sc2N2CCN(C)CC2)cc1	23µM	-	?	?	?	?
COc1ccc(-n2c(CCc3ccccc3)nnc2SCC(=O)c2ccc(Cl)cc2)cc1	-	-	?	-	-	5.8µM
Cc1oc2c(O)c(O)ccc2c(=O)c1-c1cnn(-c2ccccc2)c1	-	?	-	?	?	3.7µM
Cc1ccc(Nc2nc(CSc3nnc(-c4ccccc4)n3C)cs2)cc1	?	-	?	-	-	-
CCOC(=O)N1CCN(c2c(NCc3cccs3)c(=O)c2=O)CC1	18µM	?	6.5µM	?	?	-
CN(C)CCNc1ncnc2ccc(-c3ccc4c(c3)OCO4)cc12	.	.	-	.	.	-
CC1(C(=O)Nc2ccc(Cl)cc2)Cc2c(-c3cccc(C(N)=O)c3)ccnc2O1 (stereo not given)	.	.	?	?	4.61µM	?
COc1ccc(S(=O)(=O)N2CCC(C(=O)Nc3ccc(Oc4ccccc4)cc3)CC2)cc1OC	.	.	-	.	.	-
Cn1c(=O)c2c(nc(CN3CCc4ccccc4C3)n2Cc2ccccc2)n(C)c1=O	?	-	12µM	-	-	-
O=C(N/N=C/c1ccc(Br)cc1)c1ccccc1-n1cccc1	?	13µM	?	?	11.2µM	14.6µM
O=C(O)CCCc1ccc2c(c1)CCc1ccccc1-2	-	-	2.9µM	-	-	2.1µM
CCOC(=O)C(=O)NC1CC=CCC1c1ccc2c(c1)OCO2 (stereo not given)	-	-	-	-	-	-
CC(Oc1ccc(Br)cc1)C(=O)Nc1cc(Cl)ccc1N1CCN(C)CC1 (stereo not given)	?	?	?	13µM	21µM	?
Cc1ccc(C)c(N2CCN(C(=O)c3cc4sccc4n3C)CC2)c1	?	-	?	?	?	?
COC(=O)c1cc(-c2ccc(Br)cc2)c2c(=O)[nH]c(=O)n(C)c2n1	-	-	-	-	-	-
Cc1ccccc1CN(c1ccc(C(=O)NCCC2=CCCCC2)cc1)S(C)(=O)=O	-	-	?	-	-	13µM
Cc1ccccc1C(=O)NC(=S)NCCN1CCOCC1	-	-	-	-	-	-
Cn1c(-c2ccccc2)n[nH]c1=S	-	-	-	?	-	-
CS(=O)(=O)c1ccc(C(=O)NCCN2C(=O)S/C(=C\c3cccnc3)C2=O)cc1[N+](=O)[O-]	13µM	2.1µM	?	?	?	-
CCN1CCCC1CNC(=O)C(=O)Nc1cccc(OC)c1 (stereo not given)	-	-	-	-	-	-
O=C(NCc1cccnc1)c1cc(C(=O)NCc2cccnc2)cc([N+](=O)[O-])c1	.	.	-	-	-	-
COc1ccc(C(=O)c2oc3ccccc3c2N)cc1	18.4µM	18.4µM	-	-	-	-
Cc1nn(-c2ccc(F)cc2)c(Cl)c1/C=C1\C(=O)Nc2ccccc21	8.2µM	?	?	?	5.2µM	13µM
COc1ccccc1-n1nnnc1SCC(=O)Nc1oc(C)c2c(C)n[nH]c(=O)c12	-	21µM	-	-	-	-
SMILES	MCF10A rereplic	SW480 rereplic	KB-3-1 cytotox	HT1080NT lethal	HT1080 IDH1KD tx	KB-V1 cytotox
O=C1/C(=C/c2ccncc2)SC(=S)N1Nc1ccccc1	?	?	-	?	5.8µM	-
Cc1onc(-c2c(F)cccc2Cl)c1C(=O)c1ccccc1O	-	?	?	?	26µM	-
COc1ccccc1S(=O)(=O)N(C)C[C@H]1Oc2ncc(Br)cc2C(=O)N([C@H](C)CO)C[C@H]1C	.	.	?	-	-	-
CCc1cccc2c1NC(=O)C21N2CCCC2C(C(=O)c2ccc3ccccc3c2)C12C(=O)Nc1ccccc12 (stereo not given)	-	?	16µM	-	-	?
Cc1ccc2cc(CN(CC3CCCO3)C(=S)Nc3ccccc3)c(=O)[nH]c2c1C (stereo not given)	2.6µM	5.2µM	7.3µM	?	?	2.3µM
CCOC(=O)N1CCN(C(=O)C2CCCN(S(=O)(=O)c3ccc(C)cc3)C2)CC1 (stereo not given)	-	-	-	-	-	3.7µM
COc1ccc(/C=C2/SC(=S)N(Cc3ccccc3)C2=O)cc1O	?	-	-	-	?	-
O=c1oc2ccccc2cc1-c1cn2cc(Cc3ccc(Br)cc3)sc2n1	.	.	?	.	.	-
CCN(CC)C(=O)c1cccc(-c2csc(C(O)(c3ccccc3)C(F)(F)F)n2)c1 (stereo not given)	.	.	?	23.1µM	16.4µM	?
Cc1ccc(C)c(CNC(=O)c2ccc3c(c2)nc2n3CCCCC2)c1	.	.	-	.	.	-
C[C@@H]1COc2cc(N3CC[C@H](O)C3)ccc2S(=O)(=O)N1	.	.	-	-	-	?
C=CCn1c(COc2ccccc2F)nnc1SCC(=O)Nc1cc2oc3ccccc3c2cc1OC	-	-	?	-	-	?
Cc1ccc(-n2nc3c(c2NC(=O)c2c(-c4ccccc4Cl)noc2C)CS(=O)(=O)C3)c(C)c1	-	-	-	-	-	12µM
COc1ccccc1C(=O)N(c1ccc(C)cc1)S(=O)(=O)c1ccc(Cl)cc1	.	.	-	.	.	?
CCCCCCCCCS(=O)(=O)Nc1cc(C)ccn1	?	-	-	-	-	-
Cc1cccn2c(=O)c3cc(S(=O)(=O)c4ccccc4)c(=N)n(Cc4ccco4)c3nc12	-	?	-	-	-	?
O=C1NC(Cc2ccc(O)cc2)c2nc3ccc(Cl)cc3c(=O)n2-c2cc3ccccc3cc21 (stereo not given)	.	.	?	15µM	?	?
CCc1ccc(CNC(=O)c2cccc(-n3c(C)nc4cccnc43)c2)cc1	.	.	-	.	.	?
COc1ccc(/C=N/NC(=O)c2cccc([N+](=O)[O-])c2)cc1OS(=O)(=O)c1ccc(C)cc1	?	?	?	?	?	21µM
CCOc1ccccc1NC(=O)CSc1nnc2c(CC)c(C)nc(N)n12	-	-	-	?	-	15µM
COc1ccc(OC)c2[nH]c(=O)c(CCNS(=O)(=O)c3ccccc3)cc12	-	-	-	-	-	16µM
CSCCC1NC2(C(=O)Nc3c2ccc(Cl)c3C)[C@@H]2C(=O)N(C3CCCC3)C(=O)[C@H]12 (stereo not given in full)	-	?	?	-	-	4.11µM
CCc1ccc(NC(=O)COC(=O)C2(c3ccc(Cl)cc3)CCCC2)cc1	-	?	?	-	-	18µM
